Platelet DG rel: inhibitors of platelet dense granule secretion, primary screen, cell-based, MLPCN, human platelets. human platelet-rich plasma, SFLLRN dense granule ATP release, luminescence. inhibition, %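 (compounds screened at 7.5 µM in platelet-rich plasma)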. 300,000 tested, 0.22% active. AID 1663, 2009;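 active = mean replicate score, as percent of positive control, at or above 50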
HSF-1 act: HSF-1 activators, primary screen, NIH3T3-HGL cells, MG132 stress, luminescence, single point. activation, % at 9 µM. NIH3T3-HGL HSF-1 luciferase reporter, 8 h; 100% = twice DMSO control signal. 300,000 tested, 1.7% active;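 active = mean replicate activation of at least 50% with a set share of replicates each reaching 50%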;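 also: 0% = median of the neutral control wells and 100% = twice that signal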
dFosB activator: activators of delta FosB homodimer, primary screen, biochemical, fluorescence polarization, TAMRA-CDK5 oligo, single point; Protein FosB (Mus musculus), P13346; purified delta FosB; percent of positive-control signal above neutral wells; activation, % at 25 µM; 340,000 tested, 0.99% active;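 active = mean activation above about 17%, with every replicate also reaching it, limit read from the data, passing the limit was not always enough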
Target sequence (P13346 whole entry, looked up): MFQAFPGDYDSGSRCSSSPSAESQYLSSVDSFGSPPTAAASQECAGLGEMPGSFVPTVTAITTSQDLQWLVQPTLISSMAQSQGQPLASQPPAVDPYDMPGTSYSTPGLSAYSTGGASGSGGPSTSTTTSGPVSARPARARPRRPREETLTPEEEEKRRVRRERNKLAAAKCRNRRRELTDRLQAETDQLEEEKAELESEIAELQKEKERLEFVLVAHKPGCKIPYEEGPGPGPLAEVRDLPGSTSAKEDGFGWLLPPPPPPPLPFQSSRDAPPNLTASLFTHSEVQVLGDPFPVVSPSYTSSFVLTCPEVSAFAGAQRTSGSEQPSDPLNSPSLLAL
MPTP block: mitochondrial permeability transition pore inhibitors, primary screen, biochemical, isolated mouse mitochondria, absorbance | Ca2+ swelling absorbance, 30 min | inhibition, % at 10 µM | 360,000 tested, 1.4% active | AID 602449, 2012;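 active = inhibition of 50% or more, scaled per plate between neutral and stimulator controls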;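 also: 0% = DMSO wells given calcium and 100% = 1 mM EGTA wells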
HSF1 inhib: HSF1 inhibitors in luciferase reporter cells, primary screen, cell-based, NIH3T3, luminescence; activity change, negative = inhibition, % at 7.5 µM (by protocol); 300,000 tested, 0.77% active; AID 2098, 2009; NIH3T3-HGL HSE-luciferase, MG132-induced, luminescence 8 h; stronger effect = lower value;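 active = more than half of replicate wells show activity change below -50%, luminescence cut by over half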;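 also: luciferase reports HSF-1 transcriptional activity via heat shock element; 0% = median of DMSO wells and -100% = zero luminescence signal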
HSP90 refold inh: HSP90 inhibitors, primary screen, cell lysate, luminescence; 290,000 tested, 0.91% active; AID 1789, 2009; Rabbit reticulocyte lysate, luciferase refolding luminescence, 3 h; inhibition, % at 5.6 µM; Heat shock protein HSP 90 (rabbit reticulocyte lysate; luciferase refolding);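 active = inhibition above the screen-wide mean plus 3 SD, computed separately per campaign, cut at about 16% in these data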;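 also: 0% = DMSO wells and 100% = 60 µM geldanamycin wells; inhibitors lower the luminescence because luciferase stays unfolded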
Active calls of the source: *; . = not tested or not shown. Hits are enriched below; roughly 4.9% of the tested compounds scored in any of these assays.

SMILES | Platelet DG rel | HSF-1 act | dFosB activator | MPTP block | HSF1 inhib | HSP90 refold inh
Cc1[nH]nc(-c2ccc(O)c(C)c2O)c1-c1cnn(-c2ccccc2)c1 | -8 | 67* | -5 | -1 | 29 | -2
COc1ccc(N=C(C)C2=C(O)c3ccccc3C2=O)cc1 | -9 | 67* | 0 | 0 | 36 | 0
CSCCC(C(=O)NC(C)(C)C)n1c(-c2ccc(C)cc2)nc2ccccc21 (stereo not given) | . | . | . | 1 | . | .
O=C(Nc1ccc(N2CCCC2)cc1)c1cc(Br)ccc1Cl | 2 | -3 | 52* | 0 | 3 | 14
Cc1ccc(SCC(=O)N2CCc3ccccc32)cc1 | 11 | 80* | 2 | 0 | 76 | -6
CCCS(=O)(=O)N1CCc2cc(OC)c(OC)cc2C1 | -3 | -68 | -5 | -1 | -55* | -1
Cc1ccc2nc(Cl)c(/C=N/n3c(C)nnc3C)cc2c1 | 0 | -8 | -27 | 1 | 4 | 3
CCN(c1ccccc1)S(=O)(=O)c1ccc(C(=O)Oc2ccc(C(C)=O)cc2)cc1 | 17 | 10 | -7 | 0 | -2 | 1
Cc1cc2nc(-c3ccc(SCC(=O)Nc4ccc(S(=O)(=O)NC5CC5)cc4)nc3)[nH]c2cc1C | -7 | 54* | 15 | 10 | 21 | -2
COC(=O)/C(=C/c1ccc2c(c1)c1ccccc1n2C)NC(=O)c1ccccc1 | 0 | 73* | 4 | -10 | 31 | -6
CC(C)c1nnc(NC(=O)CCS(=O)(=O)c2nc(-c3cccs3)cc(C(F)(F)F)n2)s1 | -1 | 195* | 0 | 2 | 149 | 4
COc1ccc(CN(C)S(=O)(=O)c2nnc(NC(=O)c3cccc(C)c3)s2)cc1OC | 1 | 4 | -10 | 1 | -6 | -2
Cc1oc(=O)c(NC(=O)c2ccccc2)cc1C(N)=O | 4 | 8 | -4 | -2 | -5 | 0
O=C(CC12CC3CC(CC(C3)C1)C2)NC(=S)Nc1ccc(CN2CCOCC2)cc1 | -8 | 20 | -11 | 1 | 1 | 4
COc1cc(/C=N/NC(N)=O)ccc1OCC(=O)N1C(C)CCCC1C (stereo not given) | 62* | -18 | -4 | -1 | -1 | -3
Cc1ccc(S(=O)(=O)/N=C(/c2ccc(F)cc2)N2CCCCC2)cc1 | 25 | 14 | 4 | 5 | -3 | 3
COc1ccc(CNC(=O)CN2C(=O)C(C)N(c3ccc(C)cc3)C2=O)cc1 (stereo not given) | -21 | 54* | -2 | -1 | 16 | 1
O=C(N/N=C/c1cc2cc3c(cc2nc1Cl)OCCO3)c1ccccc1O | 21 | -4 | 6 | 22 | 6 | 2
CCOc1ccc(S(=O)(=O)NNC(=S)Nc2ccc(Br)cc2)cc1 | -18 | 113* | 4 | 14 | 87 | 2
COc1cc(O)c(CCC(=O)c2ccc(OC)c(OC)c2)c(OC)c1 | -6 | 16 | 1 | 0 | 5 | -1
C#CCOCCOCCOCCNc1nc(N2CCOCC2)nc(N2CCN(C(=O)[C@H](CCCN=C(N)N)n3cc(C(N)[C@@H](C)CC)nn3)CC2)n1 (stereo not given in full) | . | . | 0 | -2 | . | .
COc1ccc(C2CC(C)(c3ccc(OC)cc3)Nc3ccccc3N2)cc1 (stereo not given) | 2 | 58* | -7 | 3 | 38 | -4
O=C(CCCCCNC(=O)N1CCn2c1nc1ccccc12)NCc1ccc(Cl)cc1 | -6 | 51* | -17 | -2 | 32 | -7
Cc1ccc(OCc2nnc(SC(C)C(=O)O)n2-c2ccccc2)cc1 (stereo not given) | -3 | -68 | -5 | -1 | -63* | 0
COc1cc(OC)cc(-c2c(C#Cc3ccsc3)c3cc(-c4cc(OC)c(OC)c(OC)c4)ccc3n2C)c1 | . | . | -4 | 1 | . | .
SMILES | Platelet DG rel | HSF-1 act | dFosB activator | MPTP block | HSF1 inhib | HSP90 refold inh
COc1ccc(-n2c(C)cc(/C=C3\SC(=O)NC3=O)c2C)cc1 | 0 | 36 | -24 | 0 | 12 | -5
Cc1cccc(C(=O)NCC(=O)OCc2cc(=O)n3ccsc3n2)c1 | 9 | 1 | -2 | 0 | 2 | .
CC(C)(C)NCc1cc(Cl)ccc1OCc1ccccc1F | 2 | 3 | -3 | 1 | -2 | -4
O=C(Nc1ccc2c(c1)CCCN2C(=O)c1cccs1)c1cccc(F)c1 | 11 | 60* | -7 | 0 | 35 | 0
CCN(C(=O)COC(=O)c1c2c(nc3ccccc13)/C(=C/c1ccccc1)CC(C)C2)C1CCS(=O)(=O)C1 (stereo not given) | -19 | 84* | 7 | 0 | 49 | -5
O=c1c2sccc2n(Cc2cccc(F)c2)c(=O)n1-c1ccc(F)cc1 | 6 | 48 | -1 | -1 | 2 | 0
CCc1nc(SCC(=O)c2cccs2)c2oc3ccccc3c2n1 | -4 | 66* | -12 | 4 | 12 | 7
Cc1cnc(C(=O)N2CCCC(C(=O)c3ccc(C(C)(C)C)cc3)C2)cn1 (stereo not given) | 3 | 16 | -6 | 1 | 2 | 1
COc1cc(/C=C2\SC(=S)N(C(C(=O)O)c3ccccc3)C2=O)ccc1O (stereo not given) | 2 | 5 | 23* | 8 | -4 | 2
Cn1nc(-c2ccccc2)cc1NC(=O)c1ccccc1 | -33 | 17 | 0 | 0 | 4 | 3
COc1ccc(-c2nc3scc(-c4ccc(OC)c(OC)c4)c3c(=O)o2)cc1 | -4 | 20 | 3 | 1 | 5 | 0
COCn1ccnc1C(=O)c1ccco1 | . | . | . | 0 | . | .
Cc1cc2c(N=NC(=O)C3CC3c3ccccc3)c(O)[nH]c2cc1Br (stereo not given) | -4 | 12 | -6 | 11 | -12 | -3
CCn1c(O)c(C2=c3ccccc3=NC2=O)c2cc(Br)ccc21 | 2 | 209* | . | . | 198 | 4
CCCCNc1c(-c2ccc(OC)c(SC(C)CC)c2)nc2ccc(Cl)cn12 (stereo not given) | . | . | -10 | 1 | . | .
CCCn1c(C)cc(C(=O)CN2C(=O)c3ccccc3S2(=O)=O)c1C | . | . | . | -2 | . | .
O=C(N/N=C/c1ccncc1)c1cc2ccccc2cc1O | -7 | 312* | 4 | 1 | 240 | -1
COc1ccccc1/C=C/C=N/NC(=O)CC1C(=O)NN=C1C (stereo not given) | -9 | 14 | 1 | 4 | 5 | -2
O=C(/C=C/c1ccc(Cl)cc1Cl)Nc1cccc(S(=O)(=O)NC2=NCCC2)c1 | -9 | 63* | -24 | 0 | 24 | -2
CC(C)(C)n1ncc2c(=O)n(CC(=O)NCc3ccc(F)cc3)cnc21 | 2 | 26 | -7 | -2 | 5 | 16*
O=C(O)c1cc([N+](=O)[O-])c(NCCC2=CCCCC2)c([N+](=O)[O-])c1 | -2 | 59* | 3 | 0 | 20 | 4
O=C(Nc1nccs1)C(=O)c1c[nH]c2ccccc12 | . | 51* | 5 | -2 | 13 | 0
COc1cccc(Cn2nnc(C(=O)Nc3cc(Cl)ccc3OC)c2N)c1 | 5 | 11 | 2 | 1 | 6 | 2

High-throughput results (PubChem BioAssay)
